Measured values as given in the supplement of paper PMC11732987, “Enantioselective OTUD7B fragment discovery through chemoproteomics screening and high-throughput optimisation” (Communications Chemistry, 2025).

Columns and labels:
Test in all cases: log2 ratio of Biotin-Ahx-Ub-VS probe labelling (compound/DMSO); higher = less target engagement, active = hit call of the paper (q ≤ 0.05, log2 ratio ≤ -1)
Conditions in all cases: treatment time: 3 h
[1] = compound: CCC1N(CCc2sccc12)C(=O)CCl
Procedure, shortened: (§1)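 For activity-based profiling, 495 µg portions of HEK293T lysate in Tris/CHAPS/IGEPAL buffer with protease inhibitors were treated in triplicate with compound at 50 or 200 µM or with DMSO for 3 h. A 1 h incubation with Biotin-Ahx-Ub-VS (0.5 µM final) followed, then NeutrAvidin enrichment, LysC and trypsin digestion and diaPASEF LC-MS/MS. The compound/DMSO base-two log ratios were averaged from median-normalised label-free quantities using an unpaired t-test. Proteins needed at least 2 unique peptides to be included.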

[2] = compound: CN1c2ccccc2C(CS1(=O)=O)NC(=O)CCl
Procedure, shortened: as §1

[3] = compound: Cl.ClCC(=O)N1CCc2ncncc2C1
Procedure, shortened: as §1

[4] = compound: Cl.Cn1ncc2C(CCCc12)NC(=O)CCl
Procedure, shortened: as §1

[5] = compound: ClCC(=O)NC1CCOc2ccccc12
Procedure, shortened: as §1

[6] = compound: ClCC(=O)NC1CCCc2ccccc12
Procedure, shortened: (§2)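 Values are average ratios of compound to vehicle from an unpaired t-test, limited to proteins with at least two unique peptides. HEK293T lysate (495 µg per sample, in Tris/CHAPS/IGEPAL buffer with protease inhibitors) was exposed in triplicate to a concentration series of compound or to vehicle for 3 h, then to Biotin-Ahx-Ub-VS at 0.5 µM final for 1 h. Labelled deubiquitinases were enriched on NeutrAvidin, digested with LysC and trypsin, and analysed by diaPASEF LC-MS/MS. Ratios are given on a log2 scale from Spectronaut label-free protein quantities normalised to the global median.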

[7] = compound: ClCC(=O)N[C@@H]1CCCc2ccccc12
Procedure, shortened: as §2

[8] = compound: ClCC(=O)N[C@H]1CCCc2ccccc12
Procedure, shortened: as §2

[9] = compound: CCC1N(CCc2cc(OC)c(Cl)cc12)C(=O)CCl
Procedure, shortened: as §1

[10] = compound: CCCC1N(CCc2cc(OC)c(OC)cc12)C(=O)CCl
Procedure, shortened: as §1

Measured: log2 ratio of Biotin-Ahx-Ub-VS probe labelling

UniProt Q9P2H5
Sequence of UniProt Q9P2H5 (Q9P2H5 whole entry): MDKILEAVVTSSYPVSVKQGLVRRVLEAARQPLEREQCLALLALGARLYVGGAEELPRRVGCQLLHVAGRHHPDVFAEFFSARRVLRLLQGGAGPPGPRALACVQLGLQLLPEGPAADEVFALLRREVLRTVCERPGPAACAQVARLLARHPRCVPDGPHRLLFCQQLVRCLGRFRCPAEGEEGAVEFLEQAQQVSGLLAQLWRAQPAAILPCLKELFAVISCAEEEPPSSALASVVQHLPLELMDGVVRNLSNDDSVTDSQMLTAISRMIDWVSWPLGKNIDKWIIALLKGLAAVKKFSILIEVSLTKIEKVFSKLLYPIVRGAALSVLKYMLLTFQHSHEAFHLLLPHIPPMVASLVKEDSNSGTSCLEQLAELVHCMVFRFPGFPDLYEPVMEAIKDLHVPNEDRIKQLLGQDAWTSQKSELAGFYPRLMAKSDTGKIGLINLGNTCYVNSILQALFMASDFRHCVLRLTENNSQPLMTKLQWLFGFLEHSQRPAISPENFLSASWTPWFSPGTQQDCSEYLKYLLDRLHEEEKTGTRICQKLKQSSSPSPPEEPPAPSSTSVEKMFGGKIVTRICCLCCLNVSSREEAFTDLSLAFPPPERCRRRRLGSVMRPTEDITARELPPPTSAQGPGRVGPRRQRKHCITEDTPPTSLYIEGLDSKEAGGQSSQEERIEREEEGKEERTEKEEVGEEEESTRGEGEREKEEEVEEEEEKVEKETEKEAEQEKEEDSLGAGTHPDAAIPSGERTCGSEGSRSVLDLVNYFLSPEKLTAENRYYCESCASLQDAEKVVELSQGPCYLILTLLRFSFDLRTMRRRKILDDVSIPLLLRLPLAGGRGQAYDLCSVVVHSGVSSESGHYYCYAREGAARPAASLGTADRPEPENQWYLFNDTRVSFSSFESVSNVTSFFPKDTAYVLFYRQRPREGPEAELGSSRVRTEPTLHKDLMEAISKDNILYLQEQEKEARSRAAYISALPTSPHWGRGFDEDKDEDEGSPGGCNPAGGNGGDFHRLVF
inactive: [1]; compound concentration: 50uM -0.0377 | [1]; compound concentration: 200uM 0.00874 | [2]; compound concentration: 50uM -0.392 | [2]; compound concentration: 200uM -0.0291 | [3]; compound concentration: 50uM -0.175 | [3]; compound concentration: 200uM -0.43 | [4]; compound concentration: 50uM 0.0391 | [4]; compound concentration: 200uM 0.177 | [5]; compound concentration: 50uM -0.286 | [5]; compound concentration: 200uM -0.188 | [6]; compound concentration: 0.78uM -0.0934 | [6]; compound concentration: 1.56uM -0.117 | [6]; compound concentration: 3.13uM -0.133 | [6]; compound concentration: 6.25uM -0.0237 | [6]; compound concentration: 12.5uM -0.00833 | [6]; compound concentration: 25uM -0.293 | [6]; compound concentration: 50uM -0.0682 | [6]; compound concentration: 100uM -0.133 | [6]; compound concentration: 200uM -0.168 | [7]; compound concentration: 0.78uM -0.164 | [7]; compound concentration: 1.56uM -0.0308 | [7]; compound concentration: 3.13uM -0.0316 | [7]; compound concentration: 6.25uM -0.151 | [7]; compound concentration: 12.5uM -0.2 | [7]; compound concentration: 25uM -0.0579 | [7]; compound concentration: 50uM 0.05 | [7]; compound concentration: 100uM -0.00994 | [7]; compound concentration: 200uM -0.0974 | [8]; compound concentration: 0.78uM 0.0582 | [8]; compound concentration: 1.56uM -0.146 | [8]; compound concentration: 3.13uM -0.121 | [8]; compound concentration: 6.25uM -0.0964 | [8]; compound concentration: 12.5uM -0.172 | [8]; compound concentration: 25uM -0.164 | [8]; compound concentration: 50uM -0.0898 | [8]; compound concentration: 100uM -0.0993 | [8]; compound concentration: 200uM 0.0345 | [9]; compound concentration: 50uM 0.132 | [9]; compound concentration: 200uM -0.452 | [10]; compound concentration: 50uM -0.52 | [10]; compound concentration: 200uM -0.532

PRPF8 (UniProt Q6P2Q9)
inactive: [1]; compound concentration: 50uM -0.0394 | [1]; compound concentration: 200uM -0.112 | [2]; compound concentration: 50uM -0.0921 | [2]; compound concentration: 200uM -0.054 | [3]; compound concentration: 50uM 0.0381 | [3]; compound concentration: 200uM -0.119 | [4]; compound concentration: 50uM 0.0788 | [4]; compound concentration: 200uM 0.0562 | [5]; compound concentration: 50uM 0.0594 | [5]; compound concentration: 200uM -0.157 | [6]; compound concentration: 0.78uM -0.034 | [6]; compound concentration: 1.56uM -0.0309 | [6]; compound concentration: 3.13uM -0.104 | [6]; compound concentration: 6.25uM -0.01 | [6]; compound concentration: 12.5uM -0.0322 | [6]; compound concentration: 25uM -0.101 | [6]; compound concentration: 50uM -0.0882 | [6]; compound concentration: 100uM -0.0511 | [6]; compound concentration: 200uM -0.0422 | [7]; compound concentration: 0.78uM -0.0504 | [7]; compound concentration: 1.56uM -0.022 | [7]; compound concentration: 3.13uM -0.0939 | [7]; compound concentration: 6.25uM -0.0748 | [7]; compound concentration: 12.5uM -0.0604 | [7]; compound concentration: 25uM -0.0428 | [7]; compound concentration: 50uM -0.086 | [7]; compound concentration: 100uM -0.0702 | [7]; compound concentration: 200uM -0.137 | [8]; compound concentration: 0.78uM -0.0339 | [8]; compound concentration: 1.56uM -0.0293 | [8]; compound concentration: 3.13uM -0.049 | [8]; compound concentration: 6.25uM 0.0146 | [8]; compound concentration: 12.5uM -0.0785 | [8]; compound concentration: 25uM -0.109 | [8]; compound concentration: 50uM -0.0661 | [8]; compound concentration: 100uM -0.111 | [8]; compound concentration: 200uM -0.149 | [9]; compound concentration: 50uM 0.0405 | [9]; compound concentration: 200uM 0.131 | [10]; compound concentration: 50uM -0.0761 | [10]; compound concentration: 200uM -0.182
